# An excerpt weighted towards active compounds, which were near 18% of everything screened.
# TDP1 cell CPT: DT40-hTDP1 cell growth loss with CPT. chicken DT40 Tdp1-/-;hTDP1 cells + 20 nM CPT, ATP luminescence, 48 h. Potency, µM (doses to about 46.2 µM), for the others: top-dose activity change, negative = growth inhibition, hits mostly inhibitors. hit rate 12% among 420,000. AID 686979; also: potency is read from the fitted curve at half-maximal effect; nearly all actives have a fitted effect of over 55% in size
#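 Cell growth measured by CellTiter-Glo luminescence after a minimum 48 h, 37 C compound exposure with 20 nM CPT in Tdp1-knockout DT40 cells stably expressing hTDP1, seeded 400/well; qHTS titration format.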
# TDP1 cell noCPT: qHTS for Inhibitors of human tyrosyl-DNA phosphodiesterase 1 (TDP1): qHTS in cells in absence of CPT; DT40 Tdp1-/- hTDP1 cells, no CPT, ATP luminescence, 48 h; Potency, µM (highest dose often 46.2 µM), for the others: at the highest dose activity change, negative = growth inhibition, most hits filed as inhibitors; hit rate 15% among 420,000; AID 686978, 2013; also: potency is read from the fitted curve at half-maximal effect; nearly all actives have a fitted effect of over 55% in size
#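 Seeded 400 DT40-hTDP1 cells/well (vehicle DMSO, no 20 nM CPT); pinned compounds; ≥48 hr at 37 °C; CellTiter-Glo luminescence as viability measure.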
# RORg inh: ROR gamma (mouse) transcription inhibition | Drosophila S2 Gal4-RORgamma UAS-luciferase reporter, 20 h | Potency, µM (series often up to 53.6 µM), inactives show at the top dose activity change, negative = inhibition, actives largely listed as inhibitors | hit rate 5.4% among 310,000 | AID 2551; also: potency is read from the fitted curve at half-maximal effect; nearly all actives have a fitted effect of over 60% in size
# Target sequence (P51450 whole entry, looked up, the tested form may be a part): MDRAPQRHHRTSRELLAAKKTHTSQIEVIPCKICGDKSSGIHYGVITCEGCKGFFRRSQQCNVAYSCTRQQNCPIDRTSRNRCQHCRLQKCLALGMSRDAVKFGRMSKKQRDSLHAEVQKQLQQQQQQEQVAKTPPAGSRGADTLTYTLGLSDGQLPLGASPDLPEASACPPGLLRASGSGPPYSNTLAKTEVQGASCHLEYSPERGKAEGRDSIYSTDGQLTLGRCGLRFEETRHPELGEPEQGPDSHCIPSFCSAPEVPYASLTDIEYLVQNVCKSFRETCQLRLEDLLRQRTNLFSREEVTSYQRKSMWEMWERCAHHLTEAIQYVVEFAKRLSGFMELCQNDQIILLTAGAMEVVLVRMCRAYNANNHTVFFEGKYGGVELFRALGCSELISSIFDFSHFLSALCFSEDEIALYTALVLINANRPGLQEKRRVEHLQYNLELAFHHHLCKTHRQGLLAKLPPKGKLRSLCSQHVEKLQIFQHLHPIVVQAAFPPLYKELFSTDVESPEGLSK
#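 Drosophila Schneider cells stably carrying a metallothionein-driven Gal4 DBD–ROR gamma fusion and a UAS-Photinus luciferase reporter were exposed to compound for 1 hr, then induced with copper sulfate (700 uM final) for 20 hr at ambient temperature before luminescence reading.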
# Gal4-VP16 FLuc: Gal4-VP16 reporter inhibition counter-screen; Drosophila S2 Gal4-VP16 UAS-luciferase, luminescence, 20 h; Potency, µM (highest dose often 53.6 µM), for the others: top-dose activity, negative = inhibition, actives largely listed as inhibitors; hit rate 3.5% among 310,000;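 also: Gal4-VP16 expression switched on by copper sulfate through the metallothionein promoter; potency is read from the fitted curve at half-maximal effect; nearly all actives have a fitted effect of over 50% in size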
# LDHA inh: inhibitors of human lactate dehydrogenase A | P00338 | purified LDHA, NADH/diaphorase-resazurin fluorescence; stronger effect = lower value | activity change, % (values are at about 110 or 230 µM) | hit rate 0.15% among 480,000 | AID 1347041; in the data active = activity change below about -30%; inconclusive = mostly about -25% to -30%;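 also: plate controls were DMSO wells for no effect and wells without enzyme for full effect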
#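 Remaining NADH was detected by diaphorase (0.133 mg/mL) converting 37 µM resazurin to fluorescent resorufin, read at 0 and 20 minutes. The preceding 5-minute room-temperature reaction used 2 nM LDHA, 0.2 mM sodium pyruvate and 0.06 mM NADH at pH 7.4.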
# IL1B secr inh: inhibitors of inflammasome signaling (IL-1 beta secretion). THP-1 LPS/ATP IL-1B secretion, AlphaLISA, 16 h; stronger effect = lower value. activity change, % at 57.5 µM. hit rate 4.7% among 360,000. AID 743279; in the data active = activity change below about -50%; inconclusive = mostly about -30% to -49%
#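 Secreted IL-1B measured by AlphaLISA bead assay after 16 h compound exposure of THP-1 cells; compounds (final up to 57.5 uM) added 1 h before LPS (250 ng/mL) and ATP (1.25 mM) stimulation; lower signal means less secretion.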
# Active calls of the source: *; u = inconclusive; x = no result shown; [ ] = another dose, or the depositor's remark. Unless noted, calls follow the shape of the dose curve; as a rule, active = well fitted curve in the direction sought with a large enough effect; inconclusive = small, poorly fitted or top-dose-only effect, or another doubt; inactive = no such curve, though single readings can be large; an effect the other way counts as inactive or inconclusive. Unless noted, % is scaled to controls: 0 for no effect and ±100 for the full control effect.
SMILES,TDP1 cell CPT,TDP1 cell noCPT,RORg inh,Gal4-VP16 FLuc,LDHA inh,IL1B secr inh
COc1ccc(OCc2cc(C(=O)NCC3CCOCC3)no2)c(Cl)c1,u,-6%,33%,5%,0,-20
O=C(CN1CCN(C(=O)CCc2ncc(-c3ccc(F)cc3)o2)CC1)Nc1ccccc1Cl,x,x,x,x,-4,x
CCOC(=O)c1nc2ccccc2nc1NCCc1ccc(OCC)c(OCC)c1,x,x,x,x,8,x
S=c1[nH]nc(-c2ccc3c(c2)OCO3)n1-c1ccccc1,3%,-3%,8.9µM*,11µM*,4,0
O=C(Nc1ccc(Cl)cc1F)c1cc(S(=O)(=O)NC2CCCCCC2)ccc1F,21µM*,u,x,x,1,x
Cc1oc2c(CN3CCCC(C)C3)c(O)ccc2c(=O)c1-c1ccccc1 (stereo unspecified),-4%,20%,11%,-2%,1,5
CCOc1ccc(C(=O)Nc2ccc3c(c2)N(C(C)=O)CCC3)cc1OCC,u,21µM*,x,x,4,x
CCC(C)c1ccc(S(=O)(=O)N2CCN(C(=O)c3n[nH]c(=O)c4ccccc34)CC2)cc1 (stereo unspecified),x,x,x,x,-16,x
C[C@@H]1CCCCO[C@H](CN(C)Cc2ccc3c(c2)OCO3)[C@H](C)CN([C@@H](C)CO)C(=O)c2cc(NC(=O)c3ccccc3)ccc2O1,26µM*,21µM*,x,x,-10,-14
C#CCN1CCC(C(=O)NCCN2CCCCCC2)CC1,x,x,x,x,-1,x
COc1ccc(C(=O)OCc2nc(-c3ccc(F)cc3)no2)cc1S(=O)(=O)N1CCCCC1C (stereo unspecified),x,x,x,x,8,x
COc1ccc(NC(=O)COc2coc(CN3CCN(c4ccccc4)CC3)cc2=O)cc1,21µM*,u,x,x,-2,1
CCNCC(=O)OCC,x,x,x,x,-4,x
COc1cc(/C=C/c2ccc3cccc(O)c3n2)cc(Cl)c1OC,4.1µM*,4.1µM*,0.79µM*,4.5µM*,3,-93*
CC/C(C)=N\Nc1nc(-c2cc3cc(OC)ccc3oc2=O)cs1,u,18µM*,u,u,0,-6
Cc1ccccc1-n1nnnc1SCC(=O)Nc1ccc2nccnc2c1,x,x,x,x,12,x
COc1cccc(N2C(=O)CC(Sc3nc(C)cc(C)n3)C2=O)c1 (stereo unspecified),1%,6%,4%,u,-10,33
Cc1cc(NC(=O)/C(C#N)=C/c2ccc(-c3ccc(SC(F)F)cc3)o2)n(-c2ccccc2)n1,u,18µM*,30%,7%,1,-6
CCn1c(COc2ccccc2C)nnc1SCC(=O)CC(=O)Nc1ccccc1,u,u,7.1µM*,u,-6,-1
COc1ccc(CNC(=O)COC(=O)c2c(NC(C)=O)sc(C)c2C)cc1OC,u,23µM*,x,x,2,u
COc1ccccc1N1CCN(C(=O)c2cc(-c3ccccc3O)on2)CC1,21µM*,18µM*,u,-3%,-3,19
CN(C)c1ccc(/C=C/c2ccnc3ccc(O)cc23)cc1,u,u,x,x,-1,x
O=C(CCn1cccn1)N1CCCC(N2CCN(c3cccc(C(F)(F)F)c3)CC2)C1 (stereo unspecified),u,15µM*,25%,-2%,-3,2
CCCCN(C)C(=O)CSc1nc(NCc2ccc(OC)cc2)c2ccccc2n1,u,u,22%,3%,-7,u
OCCC1CN(Cc2cnc(-c3ccccc3)s2)CCN1C1CCCC1 (stereo unspecified),7%,-4%,-13%,1%,-5,-81*
SMILES,TDP1 cell CPT,TDP1 cell noCPT,RORg inh,Gal4-VP16 FLuc,LDHA inh,IL1B secr inh
CCCCSc1oc(-c2ccco2)nc1S(=O)(=O)c1ccc(F)cc1,x,x,x,x,11,x
Cc1occc1C(=O)N/N=C/c1c[nH]c2ccccc12,-7%,-7%,u,-24%,10,-8
Cc1ccc(NC(=O)c2ccccc2SCC(=O)NC2CC2)c(Cl)c1,x,x,x,x,-2,x
COc1cccc(C(O)c2nc(-c3ccccc3OC)cs2)c1 (stereo unspecified),u,u,x,x,-6,-15
Cc1cccc(-c2c3c(nc4c2c(=O)n(C)c(=O)n4C)-c2ccccc2C3O)c1 (stereo unspecified),5.8µM*,4.6µM*,x,x,-6,7
COc1cccc(C(O)c2nc(-c3ccccc3C)cs2)c1 (stereo unspecified),u,18µM*,x,x,-1,22
CCC[n+]1c(C)sc2c3c(ccc21)CCCC3,1.8µM*,2.3µM*,-6%,-12%,-1,-97*
Cc1ccc(Cl)cc1-c1cc(C(=O)NCc2ccc(C(F)(F)F)cc2)[nH]n1,21µM*,16µM*,x,x,-7,0
CCOC(=O)c1sc(N)c(C#N)c1CSCc1ccccc1,x,x,x,x,9,x
O=C(NNS(=O)(=O)c1ccc2ccccc2c1)c1cccs1,-21%,-11%,10%,11%,6,-10
Cc1cc(-c2ccc(C)c(S(=O)(=O)N3CCN(c4ccc([N+](=O)[O-])cc4)CC3)c2)on1,u,u,-9%,-12%,-7,11
C[n+]1c(NCc2cc(Br)cc(Br)c2[O-])[nH]c2ccccc21,x,x,x,x,2,x
CN(C)S(=O)(=O)c1cccc(NC(=O)CC23CC4CC(CC(C4)C2)C3)c1,23µM*,21µM*,u,9%,0,3
CCN(CC)c1ccc(-c2nnc(SCCS(=O)(=O)c3ccccc3)o2)cc1,x,x,x,x,-9,x
c1ccc(-n2nnnc2CSc2nnc(N3CCCCC3)n2-c2ccccc2)cc1,x,x,x,x,10,x
COc1ccccc1CNc1nc(NCCOc2ccccc2)c2sccc2n1,5.8µM*,5.8µM*,x,x,-4,-93*
Cc1ccc(C(=O)Nc2ccc3oc(C)nc3c2)cc1,x,x,x,x,6,x
N#Cc1ccc(N2CCC(C(=O)Nc3nc(C4CC4)cs3)CC2)nc1,x,x,x,x,3,x
CCOC(=O)c1cccc(NC(=O)NC(C)c2c(-n3cccc3)sc3c2CCN(C)C3)c1 (stereo unspecified),15µM*,16µM*,x,x,-6,x
O=c1[nH]c2ccccc2c2ccccc12,u,u,8%,8%,-3,0
Cc1ccn2c(NC(=O)c3ccco3)c(-c3ccccc3)nc2c1,-9%,-16%,8%,-3%,-6,-5
CCN(Cc1ccccc1)c1ccc(/C=C(\C#N)c2ccccn2)cc1,-30%,u,u,u,-3,-14
